PLK1 PBD inh = blocks phosphopeptide binding to human PLK1 polo-box domain | Plk1 PBD binding of FITC phosphopeptide, fluorescence polarization | hit rate 2.8% among 360,000 | P53350 | Potency, µM, for inactives: max response, negative = inhibition, hits mostly inhibitors; note: potency is the fitted concentration of half-maximal effect; series mostly up to about 57 µM; % is set by controls: 0 for no effect and ±100 for the full control effect; nearly all actives have a fitted effect of over 65% in size
VDR inh = inhibitors of human vitamin D receptor | P11473 | VDR-SRC2-3 peptide fluorescence polarization, 2 h | Potency, µM, for inactives: max response, negative = inhibition, usual class: inhibitors | hit rate 0.93% among 400,000; note: potency is the fitted concentration of half-maximal effect; % is set by controls: 0 for no effect and ±100 for the full control effect
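The screen uses fluorescence polarization to detect compounds that interfere with recruitment of the SRC2-3 coactivator peptide to VDR; plates are read after 2 h at room temperature.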
uPA surface inh = inhibitors of cell surface uPA generation | cell surface uPA generation assay, qHTS | Potency, µM (top dose mostly 38.3 µM), for inactives: at the top dose activity change, negative = inhibition, usual class: inhibitors | AID 540303 | hit rate 0.31% among 330,000; active = well fitted inhibition curve with a large enough effect; inconclusive = small, poorly fitted or top-dose-only effect; inactive = no such curve, though single readings can be large or run the other way; tested in mouse RAW 264.7 cells; note: potency is the fitted concentration of half-maximal effect; % is set by controls: 0 for no effect and ±100 for the full control effect; nearly all actives have a fitted effect of over 55% in size
TSG101-PTAP inh = blocks PTAP/TSG101 interaction to inhibit HIV-1 budding; Q99816; Fluorescence polarization, FITC-PTAP peptide / Tsg101 binding; Potency, µM (top dose mostly 115 µM), without a hit: at the top dose activity change, negative = inhibition, actives largely listed as inhibitors; 340,000 tested, under 10 active; active = well fitted inhibition curve with a large enough effect in the main read-out, with a control signal flat, not every such curve was filed as active; inconclusive = small, poorly fitted or top-dose-only effect, or effect the other way, or a change in a side signal; inactive = no such curve, though single readings can be large or run the other way; note: potency is the fitted concentration of half-maximal effect; % of control where 0% means no effect
Target sequence (Q99816 whole entry, looked up): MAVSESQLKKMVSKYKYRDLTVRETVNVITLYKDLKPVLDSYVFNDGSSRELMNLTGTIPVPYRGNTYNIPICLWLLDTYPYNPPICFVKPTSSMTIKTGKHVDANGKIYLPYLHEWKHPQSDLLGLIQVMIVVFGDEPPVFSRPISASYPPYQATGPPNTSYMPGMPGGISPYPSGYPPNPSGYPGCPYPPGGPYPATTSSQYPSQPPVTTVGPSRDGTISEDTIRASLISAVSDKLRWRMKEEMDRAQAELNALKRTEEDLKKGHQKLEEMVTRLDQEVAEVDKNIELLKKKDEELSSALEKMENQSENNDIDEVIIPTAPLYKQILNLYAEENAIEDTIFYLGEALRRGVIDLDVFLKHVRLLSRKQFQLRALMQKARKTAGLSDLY
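Fluorescence polarization binding of Tsg101 binding domain (10 uM final) to FITC-labeled PTAP peptide (50 nM final) in HEPES pH 7.5 buffer with NaCl, Tween 20, EDTA, TCEP. Compounds added before peptide; binding 20 min at RT.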
TSHR antagonist = blocks TSH signaling through the human TSH receptor; P16473; TSHR-expressing cells, TSH-stimulated cAMP HTRF, 2 h; stronger effect = lower value; activity change, negative = inhibition, % at 11.5 µM; hit rate 0.2% among 330,000;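 active = activity change below a set negative limit, meaning inhibition stronger than a set level, cut at about -70% in these data; inconclusive = activity change between two set negative limits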; note: % is set by controls: 0 for no effect and ±100 for the full control effect
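TSHR-expressing cells, 200/well, pre-treated with compound, then stimulated with EC80 TSH (4nM final) for 2 hours at 37 deg C. cAMP measured by competitive HTRF: anti-cAMP cryptate antibody in lysis buffer plus cAMP-d2, read after 30 minutes at room temperature.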
* marks the source's active call; other numbers are inactive results; ? = inconclusive; / = no result given. Most compounds without a hit are left out; they make up all but 3.1% or so of the library. Unless noted, calls come from the whole dose curve; as a rule, active = well fitted curve in the direction sought with a large enough effect; inconclusive = small, poorly fitted or top-dose-only effect, or another doubt; inactive = no such curve, though single readings can be large; an effect the other way counts as inactive or inconclusive.

SMILES | PLK1 PBD inh | VDR inh | uPA surface inh | TSG101-PTAP inh | TSHR antagonist
Cc1c(C(=O)N2CCCCC2)c(S(=O)(=O)NCc2ccc(Cl)cc2)c(C)n1C | 23.8µM* | ? | 0.6% | -7.6% | -5.7
Cc1ccc(C(=O)/C=C/c2ccc(F)cc2)o1 | -7.3% | ? | -20.1% | -2.2% | 2.8
CCOC(=O)C1CCN(C(=O)c2[nH]c3ccc(OC)cc3c2C)CC1 | 4.9% | -0.2% | -3.0% | 0.5% | -1.8
CCOc1cc(NC(=O)C2CC2)c(OCC)cc1NC(=O)c1cccc(F)c1 | 2.8% | -18.2% | -0.7% | 0.7% | -89.4*
OCC(CO)(CO)N=Cc1c(O)ccc2ccccc12 | 4.23µM* | -19.3% | 10.1% | / | 2.1
Cc1ccc(NC(=O)CCS(=O)(=O)c2ccc(Br)cc2)nc1 | 11.9µM* | 50.1µM* | 2.3% | -0.4% | 2.0
C=CCOc1ccc(C(=O)/C=C2/C(=O)Nc3ccccc32)cc1 | -8.1% | ? | -11.3% | -3.2% | -11.1
NS(=O)(=O)c1ccc(NCc2c(F)cccc2Cl)cc1 | 2.1% | 7.9% | / | -4.6% | 10.0
Cc1ccc(S(=O)(=O)/N=C2/NC(=O)/C(=C\c3ccccc3)S2)cc1 | 23.8µM* | 79.4µM* | -3.6% | -7.4% | /
Cn1sc(NC(=O)c2cccc(Cl)c2)nc1=O | -0.2% | 16.4% | 0.1% | -11.8% | -11.1
CCOC(=O)C1CCN(S(=O)(=O)c2c(Cl)ccc3nonc23)CC1 | / | / | / | / | -89.9*
CN(C)S(=O)(=O)c1cccc(NC(=O)c2cccc(S(=O)(=O)N3CCCCCC3)c2)c1 | -6.9% | -6.1% | ? | -1.4% | -30.9
Nc1ccc(Sc2ccc([N+](=O)[O-])cc2)cc1 | -8.5% | 2.6% | 4.0% | -4.4% | 5.5
CCCN1CCc2c(sc(NC(=S)NC(=O)c3ccccc3)c2C#N)C1 | 7.52µM* | ? | 5.7% | -3.1% | -3.6
O=C(/C=C/c1ccccc1)Oc1ccc(C(=S)N2CCOCC2)cc1 | -14.6% | 1.8% | -0.9% | -0.2% | 11.8
CCCCOc1ccc(-c2cn3ccccc3n2)cc1[N+](=O)[O-] | -2.6% | -7.0% | 7.94µM* | -7.5% | 4.1
N=C1/C(=C/c2ccc(-c3cccc(C(=O)O)c3)o2)C(=O)N=C2SC=C(c3ccccc3)N12 | 15µM* | -21.4% | 13.1% | 3.5% | -38.4
O=C(CC(Nc1ccccc1Cl)C(=O)O)c1ccccc1 (centres undefined) | -24.6% | 25.1µM* | / | -3.2% | 2.1
COC(=O)/C=C1\S/C(=N/N=C/c2ccc(Cl)cc2)NC1=O | 29.9µM* | -14.2% | 1.8% | -3.1% | -1.1
O=C(CSc1nnc(CNc2cccc(Cl)c2)o1)OC1CCCCC1 | -6.8% | 13.4% | 4.3% | -1.4% | -12.2
NOCc1ccccc1 | / | 2.1% | / | / | /
Cc1cc(C(F)F)n2nc(C(=O)Nc3sc4c(c3C#N)CCC4)nc2n1 | 26.7µM* | -8.0% | 0.0% | 1.1% | -3.5
COc1ccc(-c2n[nH]c3c2CN(C(=O)c2ccc(OC)c(OC)c2)CC3)cc1 | -10.6% | -13.5% | 3.16µM* | -5.3% | 14.5
Cc1cc(Br)cn2c(Cc3ccccc3)c(-c3ccco3)nc12 | -12.3% | / | / | / | /
O=c1oc2ccccc2c(N2CCCC2)c1CN1CCCC1 | 0.1% | -0.9% | 1.4% | -6.7% | -13.9
SMILES | PLK1 PBD inh | VDR inh | uPA surface inh | TSG101-PTAP inh | TSHR antagonist
CN=c1sc2c(n1C)C(=O)c1ccccc1C2=O | -24.7% | ? | -3.2% | -2.7% | /
O=C(/C=C/c1ccco1)Oc1ccc(C(=S)N2CCOCC2)cc1 | 11.9µM* | ? | -0.2% | -5.1% | 0.8
O=C(/C=C/c1cn(-c2ccccc2)nc1-c1cccnc1)c1ccco1 | -4.8% | 50.1µM* | -4.9% | -1.1% | -17.4
c1ccc(-c2ccnc3nc(N4CCN(c5ccccc5)CC4)nn23)cc1 | -12.9% | 3.1% | -0.8% | 0.0% | -8.2
O=S(=O)(c1ccc(NC(=S)N2CCN(c3ccccc3F)CC2)cc1)N1CCOCC1 | 18.9µM* | -2.2% | -1.2% | -1.9% | 8.7
COc1ccc(-n2c(SCC(=O)Nc3nccs3)nnc2-c2ccccc2)cc1 | 26.7µM* | -11.2% | 2.7% | -15.0% | 2.0
Cc1cc(C)n(CC(=O)Nc2ccccc2)n1 | 21.2µM* | 0.2% | -1.0% | 2.8% | 8.0
Cc1cccc(NC(=O)c2cc3c(=O)n(Cc4ccco4)ccc3nc2C)c1 | / | -6.6% | / | / | /
COc1cc2ccccc2cc1C(=O)Nc1ccc(C)cc1 | -6.3% | -16.1% | 20µM* | 0.3% | -2.8
COc1ccc(/C=N/NC(=O)CCc2n[nH]c(=O)[nH]c2=O)cc1O | -4.9% | -5.9% | 5.1% | -2.3% | -2.1
Cc1ccc(/C=c2\sc3nc(-c4ccco4)nn3c2=O)o1 | 9.47µM* | -8.8% | -0.5% | 2.6% | 8.4
COC(=O)c1ccc2nc(-c3ccc(C#N)cc3)c(Cc3ccsc3)n2c1 | 1.0% | / | / | / | /
COc1ccccc1OCC(=O)N(Cc1ccc(Cl)cc1)CC1CCCO1 (centres undefined) | / | 12.5% | / | / | /
O=C(O)CCCCCN1C(=O)/C(=C/c2cn(-c3ccccc3)nc2-c2cccs2)SC1=S | 26.7µM* | -3.9% | -11.5% | ? | /
O=C(O)c1cccc2c(-c3ccccc3)c(-c3ccccc3)[nH]c12 | 23.8µM* | -19.5% | 0.8% | -14.3% | -13.7
COC(=O)C[C@@H]1CC[C@H](NC(=O)Cc2ccccn2)[C@@H](CO)O1 | -9.5% | / | / | / | /
CCN(c1ccccc1)c1nnc(NC(=O)Nc2ccc(Br)cc2)s1 | / | 13.5% | / | / | /
Cc1[nH]nc2c1C(c1ccc(-c3ccccc3C#N)o1)C(C#N)=C(N)O2 (centres undefined) | 29.9µM* | -0.3% | -0.2% | -2.2% | -2.8
CN(C(=O)CSc1nc2ccc(NC(=O)c3cccc(F)c3)cc2s1)c1ccccc1 | / | -9.2% | / | / | /
CC(=O)Nc1ccc(S(=O)(=O)NC2(C(F)(F)F)NC(=O)N(CC(C)C)C2=O)cc1 (centres undefined) | -8.9% | 10.2% | 3.6% | -3.5% | -0.3
Oc1ccccc1C=Nc1cccc2ccccc12 | -2.9% | -11.7% | ? | -8.9% | -7.9
CCNC(=O)c1ccc(CSc2ccc(Cl)cc2)cc1 | 26.7µM* | -17.0% | 4.0% | 0.1% | -6.8
CCOC(=O)C1(CC2CCCCO2)CCN(C(=O)Nc2cccc(SC)c2)CC1 (centres undefined) | 21.2µM* | -10.4% | -1.4% | -2.5% | -1.5
COc1ccc(/C=C2/SC(=S)N(CCC(=O)O)C2=O)cc1 | -7.1% | -8.8% | -23.6% | / | 4.3
Cc1ccc(S(=O)(=O)Nc2c(O)ccc3ccccc23)cc1 | 6.7µM* | 31.6µM* | 2.1% | -0.2% | /
CC(C)n1c(=S)[nH]c2ccccc21 | 25.1µM* | -8.2% | 0.5% | 0.5% | -3.1
